# Assay results: PubChem BioAssay AID1508649 (National Center for Advancing Translational Sciences (NCATS), 2021)
# Out of some 43,000 compounds screened, about 830 (1.9%) were called active. Another 30% or so got no clear call; they are omitted. How the source made its calls: active means clear falling dose curves in both reporters; inconclusive means both reporters move, but less clearly or upward; inactive means either reporter flat; the % is the NLuc reporter signal. Shown is part of a subset that was picked to be rich in actives. Entries that show only a call come without a potency.
# Test: Cell-based coincidence reporter assay to measure PMP22 gene transcription in S16 Pmp22-F2sN cells - Primary screen
# Details: S16 Pmp22-F2sN Schwann cells (luciferase reporters placed in the Pmp22 gene), FLuc/NLuc coincidence luminescence, 24 h; series mostly up to 57.5 µM
# Text: Assay Provider: Jim Inglese Ph.D. National Center for Advancing Translational Science, National Institutes of Health, Rockville, MD CMT is a heterogeneous group of neurological disorders that affect approximately 1 in 2,500 people. In particular, the most common form of CMT, CMT1A is genetically linked to the duplication of the PMP22 gene which leads to Schwann cell overexpression, thus manifesting itself as a typical case of dose-sensitive diseases. To identify small molecule compounds that can mediate the expression of PMP22 we developed a phenotypic assay screening strategy by utilizing genome editing techniques to construct Schwann cell lines containing novel reporter technology to monitor the transcriptional or translational regulation of PMP22. For high sensitivity we use a bioluminescent reporter system embedded in the 3' UTR of the PMP22 gene (S16(c9) Pmp22-F2sN) to identify compounds that inhibit gene expression. […] We can further discriminate the effect of all transcriptionally active molecules on PMP22 translation or stability with an assay that incorporates a short NLuc peptide (HiBiT) at the C-terminus of expressed PMP22 (S16(f8) PMP22-HiBiT) allowing alpha complementation and luminescence detection of membrane-associated PMP22 protein. These assays were screened against the NCATS Sytravon Library Collection. Miniaturization of these assays to 1536-well plate format for quantitative high throughput screening (qHTS) yielded rich data sets immediately from the qHTS assay (S16(c9) Pmp22-F2sN), when compared with data from a cell viability assay (Cell TiterGlo) to identify compounds that decreased the output signals through cellular toxicity to streamline the selection process of actives for subsequent characterization using the HiBiT assay (S16(f8) PMP22-HiBiT).
# Cell-based coincidence reporter assay to measure PMP22 gene transcription in S16 Pmp22-F2sN cells PROTOCOL TABLE (format as described by Inglese J, Shamu CE and Guy RK. 2007) SEQUENCE No. (e.g., 1, 2, 3, etc.); […] (e.g., Cells, Incubation, Reagent, etc.); VALUE and DESCRIPTION. 1. Cells. Add 500-1,000 cells in 4 uL in growth media (DMEM High Glucose, No Phenol Red media + 10% heat-inactivated FBS + 1% Pen/Strep supplemented media) per well into Greiner 1536-well white/solid bottom high base, TC-treated plates. 2. Compounds. Library compounds and controls added at 23nL per well, transferred by Pin Tool. 3. Incubation. Incubate plates at 37C, 5% CO2, 95% RH for 24 h. 4. Reagent. Add 3.5uL Nano-Glo Dual-Luciferase Reporter Assay System reagent 1: Lysis and FLuc reagent per well of Greiner 1536-well plates. 5. Incubation. Incubate plates at room temperature for 10 min., protect from light. 6. Detector. FLuc luminescence measured using CCD-based camera (Viewlux). 7. Reagent. Add 3.5uL Nano-Glo Dual-Luciferase Reporter Assay System reagent 2: Stop&Glo reagent per well of Greiner 1536-well plates. 8. Incubation. Incubate plates at room temperature for 10 min., protect from light. 9. Detector. NLuc luminescence measured using CCD-based camera (Viewlux). NOTES (numbers refer to Sequence numbers above; values are from representative experiments) 6. Luminescence Read #1 (FLuc): Clear filter; Exposure = 10 sec, Gain = High, Speed = Slow, Binning = 2X 9. Luminescence Read #2 (NLuc): Clear filter; Exposure = 1 sec, Gain = High, Speed = Slow, Binning = 2X REFERENCES: 1. Inglese J, Shamu CE and Guy RK, Reporting data from high throughput screening of small molecule libraries, Nature Chemical Biology, 2007, 3(8): 438-441. doi.org/10.1038/nchembio0807-438 2. Yasgar A, Shinn P, Jadhav A, Auld DS, Michael S, Zheng W, Austin CP, Inglese J and Simeonov A, Compound Management for Quantitative High-Throughput Screening. J. Assoc. Lab. Auto., 2008, 13: 79-89. doi: 10.1016/j.jala.2007.12.004
# Potency means the concentration at half of the fitted maximal effect.
row,SMILES,Potency
1,Cc1ccc(C2C=C(c3ccc(Cl)cc3)Nc3nc(NC(=O)CCC(=O)O)nn32)cc1 (configuration not stated),inactive
2,CCCCn1c(=N)c(S(=O)(=O)c2ccccc2)cc2c(=O)n3cccc(C)c3nc21,inactive
3,CC(C)S(=O)(=O)c1oc(-c2ccc(F)cc2)nc1S(=O)(=O)c1ccc(F)cc1,2.05 µM (active)
4,O=C(c1ccc2c(c1)N(Cc1ccc(F)cc1)C(=O)c1ccccc1S2(=O)=O)N1CCN(c2ccccn2)CC1,15.6 µM (active)
5,Cc1ccc(C)c(N2CCN(Cc3nnc(-c4ccccc4)o3)CC2)c1,inactive
6,COc1ccc(C2Sc3ccccc3NC3=C2C(=O)c2ccccc23)c(OC)c1OC (configuration not stated),7.27 µM (active)
7,COc1cccc(CNS(=O)(=O)c2cc3c(cc2C)n(C)c(=O)c(=O)n3C)c1,inactive
8,CCCN(CCC)CCCNC(=O)Cn1ncc2c3ccccc3n(Cc3ccccc3)c2c1=O,inactive
9,COc1ccccc1-c1cc2nc(C)c(CCC(=O)NC3CCCCC3)c(C)n2n1,inactive
10,Cc1ccc(-c2onc(C)c2C)cc1S(=O)(=O)Nc1ccccn1,inactive
11,Fc1ccc(-c2nc(Nc3cccc(Cl)c3)nc3c2COc2ccccc2-3)cc1,inactive
12,CCCn1c2ccccc2c2cnn(CC(=O)NCCCOC(C)C)c(=O)c21,inactive
13,O=C(NCCCc1ccccc1)c1ccc2c(c1)sc1nc(-c3ccc(F)cc3)cn12,inactive
14,CCS(=O)(=O)c1ncc(N(Cc2ccc(F)cc2)Cc2ccco2)c(C(=O)Nc2cc(C)ccc2C)n1,inactive
15,Cc1c(Cl)cccc1NC(=O)Cn1cc(C(=O)c2cccs2)c2ccccc21,8.91 µM (active)
16,COc1ccc(NC(=O)C2CCN(c3ccc(Sc4ccc(C)cc4)nn3)CC2)c(OC)c1,inactive
17,O=C(Nc1ccc(F)cc1F)c1ccc2c(=O)n3c(nc2c1)CCCCC3,inactive
18,CCOc1ccc(N2CC(c3nc4ccccc4n3CCOc3ccc(OC)cc3)CC2=O)cc1 (configuration not stated),inactive
19,CCC(=O)Nc1ccc(C)cc1-c1nc2ccccc2n(Cc2ccccc2)c1=O,inactive
20,O=C(NCCc1ccccc1)c1ccc2c(c1)N(Cc1ccc(F)cc1)C(=O)c1ccccc1S2(=O)=O,inactive
21,CCOC(=O)c1ccc(NC(=O)c2nc(SCc3ccc(F)cc3)ncc2Cl)cc1,inactive
22,CCOC(=O)c1ccc(NC2=CC(c3ccc(OCC)cc3)N(c3ccc(C(=O)OCC)cc3)C2=O)cc1 (configuration not stated),inactive
23,Cc1cc(F)ccc1NS(=O)(=O)c1ccc(-n2cccn2)cc1,15 µM (active)
24,COc1ccc(CCNc2nc(-c3ccc(F)cc3)cc(C(F)(F)F)n2)cc1OC,inactive

row,SMILES,Potency
1,COc1ccc(CNC(=O)CSc2nc3ccccc3nc2Cc2ccccc2)cc1,inactive
2,O=C(NCc1ccccc1Cl)c1cccn1-c1nnc(N2CCCCC2)s1,inactive
3,CCn1c(=O)c2cc(C(=O)NCCc3ccc(Cl)cc3)sc2c2ccccc21,inactive
4,CCOCCCNC(=O)c1ccc2nc(CCc3ccccc3)oc2c1,inactive
5,CCSc1ncc(Cl)c(C(=O)Nc2cc(C)ccc2C)n1,inactive
6,CCN(CCCNC(=O)c1c(C)oc2ncn(CC(C)C)c(=O)c12)Cc1ccccc1,inactive
7,CCOC(=O)c1c(NC(=O)c2cc(-c3ccc(Cl)cc3)on2)sc2c1CCCC2,inactive
8,CCOC(=O)c1[nH]c(C)c(CCC(=O)N2CCN(c3ccccc3)CC2)c1C,inactive
9,Cc1ccc(OCCSc2nc3ccc(NC(=O)COc4ccc(C)cc4)cc3s2)cc1,8.91 µM (active)
10,CCOC(=O)Cc1ccc(NC(=O)Nc2c[nH]c(=O)[nH]c2=O)cc1,inactive
11,CCc1ccc(NS(=O)(=O)c2ccc3[nH]cc(C(=O)NCCc4cccc(C)c4)c(=O)c3c2)cc1,inactive
12,O=C(Nc1ccc(F)cc1F)c1cnn(-c2ccc(F)cc2)c1-n1cccc1,inactive
13,Cc1ccc(C)c(N2CCN(C(=O)Cc3c(C(=O)O)c(C)cn3C)CC2)c1,inactive
14,Cc1ccc(-n2nc(C)c(C(=O)O)c2-n2cccc2)cc1,inactive
15,CCC1CCCCN1CCCNC(=O)c1cc2c(Cl)nc3ccccc3c2s1 (configuration not stated),17.8 µM (active)
16,Cc1ccc2sc(N(Cc3cccnc3)C(=O)C3COc4ccccc4O3)nc2c1C (configuration not stated),inactive
17,COc1cccc(NC(=O)C(=O)NCC(c2ccc3c(c2)OCO3)N2CCN(C)CC2)c1 (configuration not stated),inactive
18,COc1ccc(-c2cc(C(=O)NCc3cc(OC)c(OC)c(OC)c3)[nH]n2)cc1,inactive
19,CC1=Nc2cc(C(=O)NCc3ccc(C)cc3)ccc2Sc2ccc(Cl)cc21,inactive
20,O=C(NCC(c1ccco1)S(=O)(=O)c1cccs1)c1ccc(F)cc1 (configuration not stated),inactive
21,CCc1ccc(C2CC(=O)c3c([nH]c(C(=O)OCc4ccc(C)cc4)c3C)C2)cc1 (configuration not stated),10 µM (active)
22,Cc1ccc(CSc2oc(-c3cccs3)nc2S(=O)(=O)c2ccc(C)cc2)cc1,inactive
23,O=C(c1ccc(C(F)(F)F)cc1)N1CCC(c2nc(-c3ccc(S(=O)(=O)N4CCCC4)cc3)no2)CC1,14.2 µM (active)
